Reference: the supplement of paper PMC10849652
The full data set covers some 8,800 targets. This sample favours those with a hit. About 0.5% of all pairs of compound and target were hits.

Tests used:
Assay in all cases: log2 fold change, soluble protein after heating vs DMSO (PISA); higher = thermal stabilisation; K562 lysate, 10 uM; active = over 0.2 and 3.5 SD of the protein, either way, in both replicates (recomputed)
[1] = compound: CCCS(=O)(=O)Nc1ccc(F)c(C(=O)c2c[nH]c3ncc(-c4ccc(Cl)cc4)cc23)c1F [vemurafenib]
Outline: (§1)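 K562 pellets were dounce-homogenised in PBS pH 7.4 with 1 mM MgCl2, and the crude extract at 1 mg/mL protein was treated with 10 μM compound for 30 min. Aliquots were heated for 3 min across 48°C-58°C, pooled, and brought to 0.5% NP-40 at 4°C; soluble protein was the supernatant after 21,000xg for 90 min. Soluble protein was quantified by TMTpro 16plex LC-MS/MS with channel sums equalised, and reported as log2 fold change in thermal stability against DMSO controls, with values from duplicates.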

[2] = compound: CCCS(=O)(=O)Nc1ccc(F)c(C(=O)c2c[nH]c3ncc(Cl)cc23)c1F
Outline: as §1

[3] = compound: CCN(CCCOc1ccc2c(Nc3cc(CC(=O)Nc4cccc(F)c4)[nH]n3)ncnc2c1)CCOP(=O)(O)O [barasertib]
Outline: as §1

[4] = compound: CC[C@@H]1C(=O)N(C)c2cnc(Nc3ccc(C(=O)NC4CCN(C)CC4)cc3OC)nc2N1C1CCCC1
Outline: as §1

[5] = compound: CC[C@@H]1C(=O)N(C)c2cnc(Nc3ccc(C(=O)N[C@H]4CC[C@H](N5CCN(CC6CC6)CC5)CC4)cc3OC)nc2N1C(C)C [volasertib]
Outline: as §1

[6] = compound: CCn1c(C(=O)N(C2CC2)C2CC2)cc2c3c(ncn3C)c(Nc3cc(C)n(C)n3)nc21
Outline: as §1

[7] = compound: CCn1cc(-c2ccnc3[nH]c(-c4cccc(CN(C)C)c4)cc23)c(-c2ccc(NC(=O)N(C)C)cc2)n1
Outline: as §1

[8] = compound: CN1CCC(CNc2ccc3ncc(-c4cccc(OC(F)(F)F)c4)n3n2)CC1
Outline: as §1

[9] = compound: CN1CCN(CCOc2cc(OC3CCOCC3)c3c(Nc4c(Cl)ccc5c4OCO5)ncnc3c2)CC1 [saracatinib]
Outline: as §1

[10] = compound: CN1CCN(c2nc(C3=C(c4c[nH]c5ccccc45)C(=O)NC3=O)c3ccccc3n2)CC1 [sotrastaurin]
Outline: as §1

[11] = compound: CN1CC[C@H](c2c(O)cc(O)c3c(=O)cc(-c4ccccc4Cl)oc23)[C@H](O)C1 [alvocidib]
Outline: as §1

[12] = compound: CN1CCc2c(c3ccccc3n2Cc2ccc(C(=O)NO)cc2)C1 [Tubastatin A]
Outline: as §1

[13] = compound: CNC(=O)C1=CC=CC=C1NC2=NC(=NC=C2Cl)NC3=C(C=C(C=C3)N4CCOCC4)OC
Outline: as §1

[14] = compound: CNC(=O)c1ccc(Nc2ncc(C(F)(F)F)c(NCc3nccnc3N(C)S(C)(=O)=O)n2)cc1 [defactinib]
Outline: as §1

[15] = compound: CNc1nc(-c2ccc3c(N)n[nH]c3c2)cc(N2C[C@@H](C(=O)NC3CCCCC3)CC[C@H]2C)n1
Outline: as §1

[16] = compound: COC(=O)N[C@@H](C)CNc1nccc(-c2cn(C(C)C)nc2-c2cc(Cl)cc(NS(C)(=O)=O)c2F)n1 [encorafenib]
Outline: as §1

[17] = compound: COC(=O)[C@H](CCSC)NC(=O)C1=C(C=C(C=C1)NC[C@H](CS)N)C2=CC=CC=C2
Outline: as §1

[18] = compound: COc1cc(Nc2ncc3c(n2)-c2ccc(Cl)cc2C(c2c(F)cccc2OC)=NC3)ccc1C(=O)O [alisertib]
Outline: as §1

[19] = compound: COc1cc2nc(-c3cc(F)ccc3O)nc(N[C@@H]3CNC[C@H]3C(C)(C)O)c2cc1OC
Outline: as §1

[20] = compound: COc1cc2ncnc(Nc3ccc(F)c(Cl)c3)c2cc1OCCCN1CCOCC1 [gefitinib]
Outline: as §1

Measured: log2 fold change

ARHGAP6 (UniProt O43182)
UniProt O43182, sequence (O43182 whole entry, looked up): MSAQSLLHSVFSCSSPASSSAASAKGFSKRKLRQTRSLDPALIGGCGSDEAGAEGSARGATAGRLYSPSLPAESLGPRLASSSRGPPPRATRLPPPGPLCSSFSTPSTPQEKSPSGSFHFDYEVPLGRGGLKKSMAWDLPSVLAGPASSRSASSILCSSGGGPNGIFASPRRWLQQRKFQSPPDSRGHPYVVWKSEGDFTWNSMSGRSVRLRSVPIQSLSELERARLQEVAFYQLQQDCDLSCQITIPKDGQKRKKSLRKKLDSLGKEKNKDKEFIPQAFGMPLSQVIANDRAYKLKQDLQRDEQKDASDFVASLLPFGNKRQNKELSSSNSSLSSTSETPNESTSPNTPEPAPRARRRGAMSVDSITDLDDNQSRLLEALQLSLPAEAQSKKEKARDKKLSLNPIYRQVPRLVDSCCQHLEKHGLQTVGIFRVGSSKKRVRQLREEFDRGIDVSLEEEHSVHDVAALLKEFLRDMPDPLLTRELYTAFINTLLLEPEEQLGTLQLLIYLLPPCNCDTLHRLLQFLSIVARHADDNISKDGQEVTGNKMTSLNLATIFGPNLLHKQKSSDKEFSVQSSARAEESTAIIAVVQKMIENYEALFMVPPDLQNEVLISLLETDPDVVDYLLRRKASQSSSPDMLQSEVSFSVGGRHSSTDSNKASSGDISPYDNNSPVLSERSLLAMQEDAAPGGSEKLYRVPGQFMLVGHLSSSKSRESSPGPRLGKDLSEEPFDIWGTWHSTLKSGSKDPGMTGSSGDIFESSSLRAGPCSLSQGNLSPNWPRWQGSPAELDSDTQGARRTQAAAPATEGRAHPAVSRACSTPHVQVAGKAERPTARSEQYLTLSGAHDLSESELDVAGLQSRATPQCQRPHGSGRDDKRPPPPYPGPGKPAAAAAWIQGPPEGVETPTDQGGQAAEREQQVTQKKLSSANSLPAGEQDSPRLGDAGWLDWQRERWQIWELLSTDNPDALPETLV
inactive: [1] 0.074 | [2] 0.038 | [3] 0.116 | [4] -0.038 | [5] -0.107 | [6] -0.014 | [7] 0.072 | [8] -0.139 | [9] 0.031 | [10] -0.049 | [11] 0.003 | [12] -0.201 | [13] 0.129 | [14] 0.012 | [15] -0.017 | [16] 0.06 | [17] 0.063 | [18] 0.017 | [19] -0.012 | [20] -0.069

ACBD6 (UniProt Q9BR61)
UniProt Q9BR61, sequence (Q9BR61 whole entry, looked up): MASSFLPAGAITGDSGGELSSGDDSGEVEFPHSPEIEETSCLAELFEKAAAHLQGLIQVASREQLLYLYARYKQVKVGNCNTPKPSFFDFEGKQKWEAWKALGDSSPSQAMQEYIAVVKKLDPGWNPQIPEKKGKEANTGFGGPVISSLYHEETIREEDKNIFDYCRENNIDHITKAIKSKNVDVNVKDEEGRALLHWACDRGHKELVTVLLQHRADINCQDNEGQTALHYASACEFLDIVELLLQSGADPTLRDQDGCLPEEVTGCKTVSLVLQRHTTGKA
inactive: [1] 0.028 | [2] 0.035 | [3] -0.006 | [4] -0.025 | [5] -0.082 | [6] 0.013 | [7] -0.009 | [8] 0.006 | [9] -0.015 | [10] 0.014 | [11] -0.009 | [12] -0.15 | [13] 0.056 | [14] -0.005 | [15] 0.016 | [16] -0.003 | [17] 0.051 | [18] -0.006 | [19] 0.016 | [20] -0.022

ABHD12 isoform 2 (UniProt Q8N2K0)
inactive: [1] -0.049 | [2] 0.077 | [3] -0.015 | [4] 0.034 | [5] 0.006 | [6] -0.055 | [7] 0.119 | [8] -0.111 | [9] -0.039 | [10] 0.018 | [11] 0.02 | [12] 0.001 | [13] 0.039 | [14] -0.004 | [15] 0.003 | [16] 0.046 | [17] -0.018 | [18] -0.031 | [19] -0.03 | [20] -0.045

ACSL1 (UniProt P33121)
inactive: [1] 0.021 | [2] 0.023 | [3] 0.046 | [4] -0.054 | [5] -0.1 | [6] 0.038 | [7] -0.014 | [8] -0.242 | [9] -0.066 | [10] -0.002 | [11] 0.02 | [12] -0.169 | [13] 0.001 | [14] 0.096 | [15] -0.062 | [16] 0.007 | [17] -0.052 | [18] 0.057 | [19] -0.08 | [20] -0.036

ACTBL2 (UniProt Q562R1)
UniProt Q562R1, sequence (Q562R1 whole entry, looked up): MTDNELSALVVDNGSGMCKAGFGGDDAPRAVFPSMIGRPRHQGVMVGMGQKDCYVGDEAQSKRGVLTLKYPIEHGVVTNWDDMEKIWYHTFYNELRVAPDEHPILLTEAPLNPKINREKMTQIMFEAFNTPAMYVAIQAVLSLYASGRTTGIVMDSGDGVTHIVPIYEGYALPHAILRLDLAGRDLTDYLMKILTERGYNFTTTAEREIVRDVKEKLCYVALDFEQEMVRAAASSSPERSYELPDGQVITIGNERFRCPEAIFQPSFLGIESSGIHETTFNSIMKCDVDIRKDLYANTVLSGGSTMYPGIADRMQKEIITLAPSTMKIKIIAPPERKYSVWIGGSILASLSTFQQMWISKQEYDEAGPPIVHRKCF
inactive: [1] -0.097 | [2] 0.089 | [3] -0.117 | [4] 0.098 | [5] -0.166 | [6] 0.105 | [7] 0.417 | [8] -0.023 | [9] -0.108 | [10] 0.049 | [11] -0.083 | [12] -0.111 | [13] -0.01 | [14] 0.093 | [15] -0.008 | [16] -0.226 | [17] 0.005 | [18] -0.273 | [19] 0.009 | [20] -0.223

ABCC5 (UniProt O15440)
active: [1] -0.603
inactive: [2] -0.001 | [3] -0.034 | [4] -0.067 | [5] -0.136 | [6] 0.145 | [7] -0.137 | [8] -0.022 | [9] 0.013 | [10] 0.018 | [11] -0.12 | [12] 0.121 | [13] -0.002 | [14] 0.125 | [15] 0.008 | [16] 0.165 | [17] -0.032 | [19] -0.012

ACLY (UniProt P53396)
UniProt P53396, sequence (P53396 whole entry, looked up): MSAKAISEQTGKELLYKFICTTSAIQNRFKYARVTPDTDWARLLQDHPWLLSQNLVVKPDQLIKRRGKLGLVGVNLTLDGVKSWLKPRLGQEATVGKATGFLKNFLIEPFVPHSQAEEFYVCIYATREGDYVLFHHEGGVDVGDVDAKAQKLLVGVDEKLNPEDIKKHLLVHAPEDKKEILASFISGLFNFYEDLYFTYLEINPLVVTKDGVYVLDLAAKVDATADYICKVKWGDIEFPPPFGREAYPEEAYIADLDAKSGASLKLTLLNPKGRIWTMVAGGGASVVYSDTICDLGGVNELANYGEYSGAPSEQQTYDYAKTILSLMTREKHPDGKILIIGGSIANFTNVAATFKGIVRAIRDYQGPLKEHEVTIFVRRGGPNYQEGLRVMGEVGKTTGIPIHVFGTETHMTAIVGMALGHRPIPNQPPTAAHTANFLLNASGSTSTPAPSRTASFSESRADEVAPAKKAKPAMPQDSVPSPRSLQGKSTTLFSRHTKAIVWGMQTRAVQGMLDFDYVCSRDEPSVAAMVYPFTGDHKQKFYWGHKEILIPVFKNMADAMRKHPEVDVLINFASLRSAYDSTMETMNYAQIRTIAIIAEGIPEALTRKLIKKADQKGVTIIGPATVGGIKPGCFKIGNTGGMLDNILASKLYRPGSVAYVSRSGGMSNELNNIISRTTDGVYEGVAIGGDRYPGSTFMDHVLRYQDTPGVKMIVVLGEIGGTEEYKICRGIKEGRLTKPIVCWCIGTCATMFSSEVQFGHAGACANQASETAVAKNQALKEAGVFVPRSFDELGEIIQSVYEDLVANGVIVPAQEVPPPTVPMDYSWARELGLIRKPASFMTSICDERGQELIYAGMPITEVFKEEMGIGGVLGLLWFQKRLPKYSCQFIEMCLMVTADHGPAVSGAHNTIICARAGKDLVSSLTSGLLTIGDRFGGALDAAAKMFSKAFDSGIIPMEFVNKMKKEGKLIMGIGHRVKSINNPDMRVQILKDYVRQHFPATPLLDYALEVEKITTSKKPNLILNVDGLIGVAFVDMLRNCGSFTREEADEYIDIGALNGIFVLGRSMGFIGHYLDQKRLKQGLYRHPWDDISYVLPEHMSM
inactive: [1] 0.017 | [2] 0.01 | [3] -0.003 | [4] -0.035 | [5] -0.031 | [6] -0.003 | [7] -0.049 | [8] 0.026 | [9] -0.007 | [10] 0.016 | [11] 0.022 | [12] 0.078 | [13] -0.006 | [14] -0.036 | [15] 0.01 | [16] -0.043 | [17] 0.133 | [18] 0.016 | [19] 0.003 | [20] 0.004

ANKRD27 (UniProt Q96NW4)
UniProt Q96NW4, sequence (Q96NW4 whole entry, looked up): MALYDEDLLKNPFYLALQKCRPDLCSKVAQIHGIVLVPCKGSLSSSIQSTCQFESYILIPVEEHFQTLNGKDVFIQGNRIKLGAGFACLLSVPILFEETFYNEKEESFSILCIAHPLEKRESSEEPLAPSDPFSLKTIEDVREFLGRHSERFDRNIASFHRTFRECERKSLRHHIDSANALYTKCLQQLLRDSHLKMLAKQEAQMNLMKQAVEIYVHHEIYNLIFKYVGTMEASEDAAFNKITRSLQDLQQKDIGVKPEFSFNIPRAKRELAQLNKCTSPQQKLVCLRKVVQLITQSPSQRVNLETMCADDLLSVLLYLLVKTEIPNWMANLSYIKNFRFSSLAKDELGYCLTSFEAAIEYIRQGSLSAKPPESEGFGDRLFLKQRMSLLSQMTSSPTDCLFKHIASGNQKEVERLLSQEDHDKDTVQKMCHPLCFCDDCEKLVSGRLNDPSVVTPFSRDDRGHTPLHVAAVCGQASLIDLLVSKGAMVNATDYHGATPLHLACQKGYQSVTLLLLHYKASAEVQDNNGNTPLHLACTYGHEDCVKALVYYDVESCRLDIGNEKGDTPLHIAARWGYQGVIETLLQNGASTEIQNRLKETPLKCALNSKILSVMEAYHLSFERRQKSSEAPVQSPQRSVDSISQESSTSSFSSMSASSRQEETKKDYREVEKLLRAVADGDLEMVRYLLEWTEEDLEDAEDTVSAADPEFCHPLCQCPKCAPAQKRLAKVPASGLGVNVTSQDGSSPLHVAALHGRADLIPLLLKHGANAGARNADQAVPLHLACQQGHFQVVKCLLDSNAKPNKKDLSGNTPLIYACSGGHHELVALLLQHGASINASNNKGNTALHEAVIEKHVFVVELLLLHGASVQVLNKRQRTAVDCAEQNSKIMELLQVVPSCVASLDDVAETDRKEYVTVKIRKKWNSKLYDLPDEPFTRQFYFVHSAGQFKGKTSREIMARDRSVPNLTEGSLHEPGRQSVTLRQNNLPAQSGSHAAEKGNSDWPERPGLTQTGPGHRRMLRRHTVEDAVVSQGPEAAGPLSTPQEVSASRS
inactive: [1] -0.016 | [2] 0.006 | [3] 0.043 | [4] 0.01 | [5] -0.075 | [6] 0.001 | [7] -0.042 | [8] -0.073 | [9] 0.054 | [10] -0.002 | [11] -0.056 | [12] -0.118 | [13] 0.046 | [14] 0.035 | [15] 0.003 | [16] -0.007 | [17] 0.103 | [18] -0.053 | [19] -0.087 | [20] 0.03

AGO4 (UniProt Q9HCK5)
inactive: [1] 0.033 | [2] 0.003 | [3] 0.04 | [4] -0.003 | [5] 0.017 | [6] -0.003 | [7] 0.036 | [8] 0.041 | [9] -0.011 | [10] -0.021 | [11] -0.013 | [12] -0.003 | [13] 0.003 | [14] -0.027 | [16] 0.025 | [17] -0.092 | [18] -0.008 | [19] 0.037 | [20] -0.015
active: [15] -0.214

AHCYL1 (UniProt O43865)
UniProt O43865, sequence (O43865 whole entry, looked up): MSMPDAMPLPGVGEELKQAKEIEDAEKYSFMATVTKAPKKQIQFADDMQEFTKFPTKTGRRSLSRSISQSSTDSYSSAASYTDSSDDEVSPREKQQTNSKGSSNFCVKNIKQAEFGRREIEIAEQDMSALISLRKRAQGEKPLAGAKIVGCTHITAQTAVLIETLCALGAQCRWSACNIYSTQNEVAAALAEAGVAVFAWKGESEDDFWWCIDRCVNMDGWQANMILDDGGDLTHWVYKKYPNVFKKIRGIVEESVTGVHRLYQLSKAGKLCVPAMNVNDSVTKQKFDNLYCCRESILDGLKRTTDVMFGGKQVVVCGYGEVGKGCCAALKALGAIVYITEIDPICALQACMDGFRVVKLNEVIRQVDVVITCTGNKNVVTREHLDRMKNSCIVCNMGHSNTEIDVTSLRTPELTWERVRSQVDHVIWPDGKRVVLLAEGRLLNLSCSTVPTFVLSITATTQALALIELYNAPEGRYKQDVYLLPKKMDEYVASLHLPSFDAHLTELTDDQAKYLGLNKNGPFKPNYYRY
inactive: [1] 0.018 | [2] 0.021 | [3] -0.001 | [4] 0.001 | [5] -0.073 | [6] -0.021 | [7] -0.055 | [8] -0.012 | [9] -0.021 | [10] 0.006 | [11] 0.025 | [12] -0.096 | [13] 0.051 | [14] 0.06 | [15] 0.037 | [16] 0.01 | [17] 0.009 | [18] -0.041 | [19] -0.003 | [20] -0.012

ACOX1 isoform 2 (UniProt Q15067)
inactive: [1] 0.017 | [2] 0.003 | [3] -0.029 | [4] 0.015 | [5] 0.053 | [6] -0.026 | [7] -0.038 | [8] 0.1 | [9] -0.014 | [10] 0.004 | [11] -0.049 | [12] 0.041 | [13] 0.012 | [14] 0.012 | [15] 0.017 | [16] -0.015 | [18] 0 | [19] 0.01 | [20] 0.018
active: [17] -0.255

AGL (UniProt P35573)
inactive: [1] -0.014 | [2] 0.002 | [3] -0.015 | [4] -0.063 | [5] -0.058 | [6] 0.013 | [7] 0.131 | [8] -0.083 | [9] 0.013 | [10] 0.049 | [11] 0.046 | [12] -0.099 | [13] 0.014 | [14] 0.024 | [15] -0.002 | [16] 0.008 | [17] 0.178 | [18] -0.004 | [19] -0.012 | [20] -0.007

AIFM2 (UniProt Q9BRQ8)
inactive: [1] -0.19 | [2] 0.091 | [3] -0.029 | [4] -0.018 | [5] -0.004 | [6] -0.089 | [7] -0.057 | [8] 0.149 | [9] -0.062 | [10] 0.036 | [11] -0.032 | [12] 0.044 | [13] 0.114 | [14] 0.045 | [15] 0.099 | [16] 0.024 | [17] 0.107 | [18] -0.032 | [19] -0.034 | [20] 0.038

ACIN1 (UniProt E7EQT4)
inactive: [1] -0.057 | [2] 0.026 | [3] -0.021 | [4] -0.011 | [5] 0.045 | [6] 0.048 | [7] -0.321 | [8] 0.127 | [9] -0.016 | [10] 0.047 | [11] -0.093 | [12] 0.095 | [13] 0.003 | [14] -0.038 | [15] 0.06 | [16] 0.022 | [17] -0.033 | [18] -0.039 | [19] -0.011 | [20] 0.051

ACACB (UniProt O00763)
inactive: [1] 0.012 | [2] 0.028 | [3] 0.024 | [4] -0.113 | [5] -0.11 | [6] 0.038 | [7] -0.14 | [8] 0.027 | [9] 0.018 | [10] 0.037 | [11] -0.04 | [12] -0.153 | [13] 0.007 | [14] 0.019 | [15] -0.043 | [16] 0.127 | [17] -0.156 | [18] 0.016 | [19] 0.006 | [20] 0.006

ALG8 (UniProt Q9BVK2)
UniProt Q9BVK2, sequence (Q9BVK2 whole entry, looked up): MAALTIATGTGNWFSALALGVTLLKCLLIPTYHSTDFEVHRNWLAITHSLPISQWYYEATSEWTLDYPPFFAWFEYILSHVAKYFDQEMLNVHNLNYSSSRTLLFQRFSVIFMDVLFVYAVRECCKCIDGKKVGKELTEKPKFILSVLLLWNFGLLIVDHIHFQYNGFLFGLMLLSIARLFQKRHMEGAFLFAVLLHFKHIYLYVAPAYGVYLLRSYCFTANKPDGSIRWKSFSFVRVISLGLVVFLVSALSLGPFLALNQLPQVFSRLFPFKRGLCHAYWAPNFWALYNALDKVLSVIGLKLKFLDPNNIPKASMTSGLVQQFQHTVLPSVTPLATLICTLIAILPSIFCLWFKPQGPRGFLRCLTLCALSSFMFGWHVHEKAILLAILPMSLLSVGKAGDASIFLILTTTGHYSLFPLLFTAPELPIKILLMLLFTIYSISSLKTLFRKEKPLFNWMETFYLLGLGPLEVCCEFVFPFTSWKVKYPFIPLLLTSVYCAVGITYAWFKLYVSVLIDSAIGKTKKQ
active: [7] -0.316
inactive: [1] -0.038 | [2] -0.013 | [3] 0 | [4] -0.084 | [5] 0.034 | [6] 0.045 | [8] 0.001 | [9] 0.005 | [10] 0.038 | [11] 0.004 | [12] -0.118 | [13] -0.007 | [14] 0.001 | [15] -0.012 | [16] 0.04 | [17] -0.09 | [18] 0.076 | [19] -0.019 | [20] 0.103
